# Measurements as given in ChEMBL document CHEMBL4888484, “Replenishing the malaria drug discovery pipeline: Screening and hit evaluation of the MMV Hit Generation Library 1 (HGL1) against asexual blood stage Plasmodium falciparum ,using a nano luciferase reporter read-out” (2022).
# Hit rate of the full screen: of about 4,800 compounds, about 420 (8.8%) showed an effect of 50% or more. The sample holds strong results, similar compounds and a random draw of the others, so the mix is not that of the screen.
# Test system: Plasmodium falciparum
# Test: Confirmatory screen in NF54 nanoGlo assay, in single point, at 2uM, 72h
# Type: functional, Erythrocyte
# Conditions: timepoint 72 hour
row,SMILES,% Inhibition
1,CC[C@H]1Cn2c(C(=O)NCc3cccs3)cc3c(Cl)ccc(c32)O1,-4%
2,COc1cccc(NC(=O)Cn2c(=O)n(C)c(=O)c3sc(N4CCCC4)nc32)c1,0%
3,CCC(C)(C)NCC(=O)Nc1cc(F)ccc1F,-13%
4,COCCN(CC1CN(Cc2ccccc2OC)CC1c1ccccc1OC)C(=O)COC (stereo not drawn),-2%
5,CCc1n[nH]c(C(=O)N2CC3CCCN3CC2CC)c1Br (stereo not drawn),7%
6,Cc1oc(-c2ccn[nH]2)cc1S(=O)(=O)Nc1cccc(Cl)c1,52%
7,COc1ccc(-c2c(C(F)(F)F)n[nH]c2-c2ccc(OCc3ccccc3F)cc2O)cc1,90%
8,CC(CC1OCC(C[N+]2(Cc3ccccc3)CCCCC2)O1)CC(C)(C)C (stereo not drawn),57%
9,COc1ccc2c(O)cc(-c3ccccc3)nc2c1,-2%
10,c1ccc(-c2c[nH]c([C@H]3CCCN(c4ncnc5[nH]ncc45)C3)n2)cc1,-4%
11,Cc1nc(CC(=O)Nc2cc(C3CC3)nn2-c2ccccc2)cs1,1%
12,Cc1nc([C@@H]2CCCN2c2nc(C3CCCC3)ns2)no1,-6%
13,CC(=O)N(Cc1ccccc1OCc1c(Cl)cccc1Cl)c1ccc2oc(-c3ccccc3)nc2c1,-13%
14,Cc1cc2nc(C(=O)NC3CCN(Cc4ccccc4)CC3)c(=O)n(C)c2cc1C,-8%
15,CC1CN(S(=O)(=O)CC2CCOC2)c2ccc(F)cc2O1 (stereo not drawn),-2%
16,Cn1cc(-c2nn(S(=O)(=O)c3ccccc3)c(-c3cnn(C)c3)c2Cl)cn1,2%
17,O=C(c1cncc(Br)c1)N1CC[C@H](c2nc(C3CCOCC3)no2)C1,-2%
18,Cc1cnc(NC(=O)C(=O)N2CCC[C@H](n3cccn3)C2)s1,-4%
19,c1ccc2c(c1)ccc1oc(-c3ccn[nH]3)cc12,-5%
20,Cc1cc(NC(=O)c2ccc(COc3ccc4ccccc4c3)o2)nn1C,-3%
21,O=C(c1cnc(Nc2nc3ccccc3o2)nc1)N1CCN(c2ccccc2)CC1,0%
22,Cc1cccc(C(=O)Nc2ccc(N3CCCCCC3)cc2C(=O)O)c1,-10%
23,Cc1ccc(S(=O)(=O)Nc2c(S(=O)(=O)c3ccccc3)c3nc4ccccc4nc3n2CCc2ccccc2)cc1,97%
24,CCN(CC)c1ccc(N2C(=O)c3c(Br)c(Br)c(Br)c(Br)c3C2=O)cc1,5%
25,O=C(Oc1cccc2cccnc12)c1ccc(-c2ccccc2)cc1,2%

row,SMILES,% Inhibition
1,c1ccc(-c2cn[nH]c2N2CCNCC2)cc1,-7%
2,CC(C)c1cc(=O)[nH]c(-n2nc(C3CC3)cc2NC(=O)c2ccc(F)cc2)n1,93%
3,CC(C)c1nc(CN(C)[C@@H](C)C(=O)Nc2nccs2)cs1,22%
4,O=C(Cn1cnc2ccc(Cl)cc2c1=O)NCc1ccc2c(c1)OCO2,-5%
5,NC(=NCc1cccc2cccnc12)N1CCN(c2nccs2)CC1,57%
6,COc1ccc(-c2nccn3cc(C(=O)NCC(C)C)nc23)cc1,-2%
7,COc1ccccc1CNCCNC(=O)c1ccncc1,8%
8,CC(C)c1cc(=O)[nH]c(-n2nc(C3CC3)cc2NC(=O)Cc2ccc(Cl)cc2)n1,69%
9,CC1CCC(c2noc([C@H]3CCO[C@@H]3c3cncc(Br)c3)n2)CC1 (stereo partly drawn),52%
10,Cc1cnccc1NCCNC1CCN(c2ccc(Cl)cc2)CC1,99%
11,COc1ccc(S(=O)(=O)N(CC(=O)N2CCN(Cc3ccc4c(c3)OCO4)CC2)C2CCCCC2)cc1OC,-3%
12,Cc1ccc(NC(=O)NC(=O)Cn2ccc(=O)c3sccc32)cc1C,0%
13,CN(CC(F)(F)F)S(=O)(=O)c1ccc(C(=O)O)cc1,-5%
14,CCc1nnc(COC(=O)c2csc(NC)n2)o1,6%
15,Cc1ccc(-c2noc(CCC(=O)NC[C@H]3CCCO3)n2)c(=O)n1C(C)C,-1%
16,CC(C)n1[nH]c(=O)c2c(C3CCCCC3)c3sc(=O)[nH]c3nc21,-3%
17,CCc1nn(C)cc1CN(Cc1cccc(O)c1)C1CCC(O)CC1 (stereo not drawn),-3%
18,CCCn1c(C)nnc1COC(=O)c1ncoc1C,-5%
19,COc1ccsc1S(=O)(=O)N1CCC(n2ccnc2)CC1,-3%
20,COc1cc([C@H](CC(=O)NC2CCN(Cc3ccccc3)CC2)N2Cc3ccccc3C2=O)cc(OC)c1OC,33%
21,O=C(NC1=NN2C(=NC(c3ccc(Cl)cc3)=C[C@H]2c2ccc(F)cc2)N1)c1ccc(Cl)cc1,32%
22,CN1CCC(N2CCN(Cc3ccc4cc(O)ccc4c3)CC2)CC1,46%
23,C#CCN(C(=O)c1ccncc1CC)c1nccs1,-10%
24,CCCNC(=O)C1=Cc2ccccc2OC=C1,-9%
25,COc1cccc(-c2cc3c(N4CC=C(c5ccccc5)CC4)nccn3n2)c1,-2%

row,SMILES,% Inhibition
1,c1cc([C@@H]2CCCCN2c2nc(C3CC3)ns2)n[nH]1,2%
2,COc1ccnc(N2CCc3nn(C(C)C)c(=O)cc3C2)n1,-4%
3,COc1cccc(NC(=O)c2ccccc2C(=O)OCCN2CCOCC2)c1,-2%
4,COc1cc(OC)c(NC(=O)COc2ccccc2-c2nc3ccccc3s2)cc1Cl,0%
5,Cc1ccc(CNC(=O)c2nc(-c3ccncc3)cs2)o1,7%
6,Cc1c(NC(=O)CCc2ccsc2)nnn1Cc1ccccc1F,-10%
7,CC1Cc2cc(-c3ccc(CNC(=O)C(C)(O)C4CC4)cc3)ccc2O1 (stereo not drawn),4%
8,Cc1cnc(C(=O)N2CCC[C@H]2c2nc(C3CCOCC3)no2)cn1,0%
9,C#Cc1cc(C(F)(F)F)cc(C#N)c1N,5%
10,Cn1ccc(CN2CCN(c3ccccc3)CC2)n1,1%
11,CC[C@H](C)N1CCN(Cc2cccc(Oc3ccccc3)c2)CC1,-6%
12,Cc1csc([C@@H](C#N)C(=O)c2ccncc2)n1,-11%
13,Cc1cc(N2CC(OCc3ccccc3)C2)nc(Nc2cccc(O)c2)n1,96%
14,CCc1nnc2ccc(S(=O)(=O)Nc3ccc(Cl)cc3)cn12,8%
15,Cc1cc(C)cc(-c2cc3nc(C)cc(N4CCC(C(=O)NCc5cccc(F)c5)CC4)n3n2)c1,79%
16,Cc1ccc(-c2nc3c(c(=O)n2CC(=O)NC[C@H]2CCCO2)CCN(Cc2ccccc2)C3)cc1,-9%
17,CCCn1nc(-n2cnnc2)c(NC(=O)c2ccc3c(c2)OCO3)c1C,-4%
18,Cc1c(C(=O)NC[C@](C)(O)c2ccc(F)cc2F)cnn1C,7%
19,O=C(O)C1Cc2c([nH]c3ccccc23)C(/C=C/c2ccccc2)N1 (stereo not drawn),-1%
20,Cc1ccc(N2CCN(S(=O)(=O)c3ccccc3)[C@@H](C)C2=O)cc1F,-5%
21,Clc1ccc(-c2noc(C3CNC3)n2)cc1,21%
22,COc1ccc(S(=O)(=O)N2CCN(C(=O)N(C)C)[C@@H]2c2ccccc2)cc1,0%
23,COC(=O)C1=C(C(=O)OC)SC(=C2C(=S)C(C)(C)N(C(=O)c3cccnc3)c3c(C)cc(C)cc32)S1,4%
24,C=CCCCNc1ccc(C(N)=O)c(F)c1,-1%
25,Cc1ccc(C(=O)Nc2ccc(N3CCN(CCC#N)CC3)cc2C(=O)O)cc1,-12%

row,SMILES,% Inhibition
1,O=C(Nc1cc(-c2onc3c2CCCC3)cc(C(F)(F)F)c1)c1cncc(Br)c1,95%
2,O=C(O)[C@H]1CC(=O)N(c2ccc3nc(-c4cccc(F)c4)oc3c2)C1,-6%
3,CN1CCN(Cc2cc3cc4c(cc3nc2-c2ccc(Cl)cc2)OCO4)CC1=O,53%
4,CCN(C(=O)Cn1ncn2nc(-c3cccc4ccccc34)cc2c1=O)c1ccccc1,1%
5,COc1cc(Br)ccc1C1NC(=O)C2COCCN21 (stereo not drawn),7%
6,CCN(CCN(C)C)C(=O)c1cccc(-c2ccc3nccc(N)c3c2)c1,70%
7,CN1CCN(CCc2nc(-c3ccc4cc[nH]c4c3)no2)CC1,-4%
8,Cc1cc(=O)n(CC(=O)Nc2ccc(Cl)c(C(F)(F)F)c2)c(-c2ccc(F)cc2)n1,-6%
9,Cc1nc(Cc2nc(O)cs2)sc1C,-20%
10,Cc1cccc(NC(=O)N2CCCCCC2)n1,1%
11,Cc1c(-c2nn(-c3ccccc3)c(-c3cnn(C)c3C)c2Cl)cnn1C,-4%
12,Cc1ccccc1Cn1cnc2c1c(=O)n(C1CCCCC1)c(=O)n2-c1ccccc1Cl,78%
13,CCOC(=O)c1cc(F)cc(S(=O)(=O)Nc2ccnc3ncnn23)c1,34%
14,Cc1ccc(Cn2ccn3nc(-c4ccc5c(c4)OCO5)cc3c2=O)cc1C,-9%
15,CCOC(=O)c1c[nH]c2c(-c3ccccc3)nsc2c1=O,-5%
16,COc1ccc(NC(=O)c2nc(Nc3ccccc3)c3ccccc3n2)cc1,17%
17,Clc1cc(CN2CC[C@@]3(CCCOC3)C2)ccc1OCCN1CCOCC1,0%
18,Cc1cc(S(=O)(=O)NC(=O)c2ccnc(C3CCCC3)n2)c(C)s1,-2%
19,Cc1occc1C(=O)NC1(c2ccccc2)CCOCC1,-5%
20,CN1CCC(NCC[C@@H](Cc2ccccc2Cl)c2ccc(Cl)cc2)CC1,82%
21,CCCn1c(C)ccc(-c2noc(CCC(=O)NC3CCCC3)n2)c1=O,-6%
22,COc1ccccc1OCc1nn2c([C@H]3CCCN(S(C)(=O)=O)C3)nnc2s1,-3%
23,COc1cccc(S(=O)(=O)N2CCC(OCCOCc3ccccc3)CC2)c1,-3%
